Rows were chosen to be rich in hits. Some 3% of all compounds tested hit in one or more screens of this group.
PAFAH2 inh: inhibitors of human PAFAH2; recombinant PAFAH2, FP-rhodamine activity probe, fluorescence polarization; inhibition, % at 3.39 µM; AID 492956; 0.99% of 340,000 active;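 active means inhibition above the mean over all tested compounds plus 3 SD, cut at about 30% in these data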;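 further: inhibitors block probe labeling of enzyme so polarization drops; 0% = enzyme with DMSO and 100% = wells lacking PAFAH2 protein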
CTSL1 counter: counter-screen for PFM18AAP inhibitors: inhibitors of F. hepatica cathepsin L1; recombinant F. hepatica cathepsin L1, Z-Leu-Arg-MCA fluorescence; inhibition, % at 5.96 µM; 0.49% of 300,000 active; AID 1906;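 active means inhibition above the mean of all tested compounds plus 3 SD, set per screening campaign, cut at about 17% in these data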;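 further: 0% = plate median of test compound wells and 100% = 1 µM Z-Phe-Ala-diazomethylketone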
pPAFAH inh: pPAFAH (human) enzyme inhibition; Q13093; recombinant pPAFAH, FP-rhodamine probe fluorescence polarization; inhibition, % at 3.39 µM; 1.5% of 330,000 active; AID 463082;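 active means inhibition above the mean inhibition across the screen plus 3 SD, cut at about 25% in these data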;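 further: inhibitors block binding of the rhodamine activity-based probe so polarization drops; 0% = enzyme with DMSO and 100% = wells lacking pPAFAH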
PAFAH1B2 FP inh: PAFAH1B2 (human) inhibition. P68402. recombinant PAFAH1B2, FP-rhodamine activity probe, fluorescence polarization. inhibition, % at 3.39 µM. 1.2% of 340,000 active. AID 492953;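 active means inhibition above the mean of all tested compounds plus 3 SD, cut at about 24% in these data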;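 further: 0% = enzyme with DMSO and 100% = wells lacking PAFAH1B2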
PAFAH1B3 inh: PAFAH1B3 (human) inhibition | recombinant PAFAH1B3, FP-rhodamine probe, fluorescence polarization | inhibition, % at 3.39 µM | 0.28% of 340,000 active | AID 492972;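 active means inhibition above the screen-wide average of all tested compounds plus 3 SD, cut at about 25% in these data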;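 further: 0% = enzyme with DMSO only and 100% = wells lacking PAFAH1B3 protein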
PP5 inh: inhibitors of human protein phosphatase 5 (PP5) | 0.18% of 320,000 active | P53041 | purified PP5c, OMFP substrate fluorescence | inhibition, % at 6.7 µM;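 active means inhibition above the campaign's mean inhibition across all tested compounds plus 3 SD, cut at about 9.5% in these data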;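 further: 0% = DMSO only and 100% = 100 µM cantharidin control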
Target sequence (P53041 whole entry, looked up): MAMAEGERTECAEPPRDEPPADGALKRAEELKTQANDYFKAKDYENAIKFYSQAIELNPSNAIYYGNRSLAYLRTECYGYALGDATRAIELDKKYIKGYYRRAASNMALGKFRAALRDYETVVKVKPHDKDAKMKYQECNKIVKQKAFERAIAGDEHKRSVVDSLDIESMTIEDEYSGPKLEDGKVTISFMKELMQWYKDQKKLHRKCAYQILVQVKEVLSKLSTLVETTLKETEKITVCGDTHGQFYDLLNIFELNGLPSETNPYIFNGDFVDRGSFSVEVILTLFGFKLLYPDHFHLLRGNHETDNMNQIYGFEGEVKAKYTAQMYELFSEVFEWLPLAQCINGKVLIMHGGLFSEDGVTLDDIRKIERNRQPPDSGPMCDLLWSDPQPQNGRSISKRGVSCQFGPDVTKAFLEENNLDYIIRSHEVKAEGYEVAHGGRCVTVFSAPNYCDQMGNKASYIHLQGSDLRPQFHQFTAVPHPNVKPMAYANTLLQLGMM
Active calls of the source: *; / = no result shown.

SMILES	PAFAH2 inh	CTSL1 counter	pPAFAH inh	PAFAH1B2 FP inh	PAFAH1B3 inh	PP5 inh
O=C(O)C1Nc2ccc(OC(F)(F)F)cc2C2C=CCC12 (configuration not stated)	/	-3.6	61.2*	/	/	-0.5
O=c1c2ccccc2ncn1CCCSc1ccc(Cl)cc1	6.4	0.3	5.0	51.0*	6.6	-0.9
COc1cc(C(=O)OCC(=O)NC2CC2)cc(OC)c1OC	1.6	/	-2.1	4.4	5.6	-0.5
CCCc1cc(=O)[nH]c(SCC(=O)Nc2cc(S(=O)(=O)N3CCCCC3)ccc2C)n1	-2.3	/	3.6	24.2*	14.8	2.4
COc1cccc(/C=C2\N=C(C3CCCCC3)OC2=O)c1OC	3.1	19.8*	-3.0	8.7	-1.3	-1.0
Cc1cccc([C@@H]2[C@@H]3C(=O)N(Cc4ccccc4)C(=O)[C@@H]3[C@]3(Cc4ccc(Cl)cc4)C(=O)N(c4ccc(Br)cc4)C(=O)N23)c1	-10.2	0.5	0.9	-4.0	9.0	5.2
COc1ccc(C(=O)Nc2cccc(/C=C(\CCC(=O)O)c3nc4ccccc4s3)c2)cc1	-14.9	5.1	11.3	1.9	5.2	1.0
CCOc1cc(/C=C2/N=C(c3ccc4c(c3)OCO4)OC2=O)ccc1OC(C)=O	2.5	/	-0.2	2.2	2.1	-0.2
CCN(CC)CC(=O)NN(Cc1ccccc1)c1ccccc1	7.3	7.1	1.8	-1.1	13.0	1.6
O=C(COC(=O)c1ccc2ccccc2c1O)NCc1ccccc1	3.8	/	1.9	1.4	6.9	0.2
COc1ccc(CNC(=O)CSCc2ccccc2Cl)cc1	-1.8	-0.1	4.7	-1.4	1.3	-0.5
CC(C)c1ccc(C(C)NCCS(=O)(=O)c2ccc(Br)cc2)cc1 (configuration not stated)	-5.2	1.6	1.6	26.0*	-4.6	5.6
Cc1cc(F)ccc1S(=O)(=O)N1CCCOC1CNC(=O)C(=O)NCCc1ccccc1 (configuration not stated)	-19.4	-1.6	10.9	27.0*	5.0	3.5
Cc1ccc(/C=C2\SC(N3CCN(C(c4ccccc4)c4ccccc4)CC3)=NC2=O)o1	3.6	-0.3	26.7*	-3.0	-3.1	1.8
Cc1c(Cl)cnc(NC(=O)COC(=O)c2ccc([N+](=O)[O-])s2)c1Cl	47.0*	58.9*	20.0	16.3	33.2*	2.8
O=C(c1ccc(Cn2c(=S)[nH]c3ccccc3c2=O)cc1)N1CCN(c2ccccn2)CC1	-2.6	0.2	-1.1	-3.9	-1.8	2.0
COc1ccc(C(=O)NCc2c(C)nn(Cc3ccccc3)c2C)cc1S(=O)(=O)N1CCOCC1	0.3	/	-0.5	-1.9	-1.3	1.3
O=S(=O)(c1ccc(Cl)cc1)N1CCC(c2nc3ccccc3[nH]2)CC1	10.6	-3.8	3.3	27.2*	3.9	1.7
O=C(NCCCN1CCCC1=O)c1cccc(NS(=O)(=O)c2ccccc2)c1	4.6	-8.8	8.2	6.5	7.2	-2.3
O=C(NCCCO)c1ccc2nc(-c3ccco3)c(-c3ccco3)nc2c1	32.9*	/	/	18.1	28.9*	/
COCCN(C(=O)C1=COCCO1)c1c(N)n(CC(C)C)c(=O)[nH]c1=O	4.3	/	-3.3	8.7	3.6	3.7
COCc1nc(-c2ccc(-c3ccccc3)nc2OC)no1	-2.8	-0.3	26.1*	0.1	0.6	2.5
Cc1cccc(N=C2NC(=O)/C(=C/c3cccn3C)S2)c1C	9.6	3.7	32.4*	3.3	7.8	1.1
CCN(CC(=O)Nc1cc(Cl)ccc1C)C(=O)c1ccc2c(c1)NC(=O)C(C)S2 (configuration not stated)	-0.2	-2.4	22.3	1.8	1.0	2.2
O=C(Cn1ccc(NC(=O)OCc2ccccc2)nc1=O)NCc1ccc2c(c1)OCO2	8.8	/	2.6	2.2	5.6	2.2
CCN(CC)c1ccc(/C=N/NC(=S)NCc2ccco2)cc1	-1.9	14.8	28.9*	1.3	2.0	1.4
CCN(CC)c1ccc(NC(=O)CSc2ccsc2[N+](=O)[O-])c(C)c1	9.8	4.7	28.1*	0.0	8.1	-1.1
CCOC(=O)C1=C(CSc2nc3c(cc2C#N)CN(C)CC3)OC(N)=C(C#N)C1c1ccc(Cl)cc1 (configuration not stated)	4.3	8.8	29.0*	3.0	9.3	2.2
C[C@H](CO)N1C[C@H](C)[C@@H](CN(C)C(=O)Nc2ccc(C(F)(F)F)cc2)Oc2c(NC(=O)Nc3ccccc3)cccc2C1=O	-8.8	/	1.4	57.1*	-8.6	/
